Screens from PubChem.
TDP1 inh – inhibitors of human tyrosyl-DNA phosphodiesterase TDP1; Potency, µM (top dose mostly 130 µM), inactives show at the highest dose activity change, negative = inhibition, most hits filed as inhibitors; Q9NUW8; 0.28% of 350,000 active; recombinant TDP1, AlphaScreen DNA substrate cleavage; further: potency means the concentration at half of the fitted maximal effect; on the % scale 0 is the no-effect control and ±100 the full control effect; nearly all actives have a fitted effect of over 40% in size
Target sequence (Q9NUW8 whole entry, looked up): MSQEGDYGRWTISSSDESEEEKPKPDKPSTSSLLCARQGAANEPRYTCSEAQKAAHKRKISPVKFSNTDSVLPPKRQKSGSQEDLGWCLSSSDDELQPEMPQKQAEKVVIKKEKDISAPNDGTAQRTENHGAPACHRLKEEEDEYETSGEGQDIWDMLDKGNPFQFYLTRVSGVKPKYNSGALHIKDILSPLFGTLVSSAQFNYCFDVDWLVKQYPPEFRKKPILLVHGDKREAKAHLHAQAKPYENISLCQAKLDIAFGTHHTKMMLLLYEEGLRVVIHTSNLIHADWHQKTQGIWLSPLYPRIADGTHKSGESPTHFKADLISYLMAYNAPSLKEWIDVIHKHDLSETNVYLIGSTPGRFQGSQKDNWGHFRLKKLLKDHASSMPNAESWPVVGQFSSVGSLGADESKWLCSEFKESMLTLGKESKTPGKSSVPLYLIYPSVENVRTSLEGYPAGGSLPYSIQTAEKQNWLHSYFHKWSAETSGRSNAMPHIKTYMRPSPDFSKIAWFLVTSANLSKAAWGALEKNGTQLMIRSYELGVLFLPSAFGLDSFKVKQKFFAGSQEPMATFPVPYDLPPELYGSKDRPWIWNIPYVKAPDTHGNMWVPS
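Recombinant E. coli-expressed Tdp1 (1 nM) preincubated with compound 15 min at RT, then 5'-biotin/3'-phosphotyrosine-FITC DNA substrate (15 nM) added for 5 min. AlphaScreen beads (10 ug/ml) added, 10 min RT; tyrosine-FITC cleavage read as signal loss.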
TDP1 cell noCPT – qHTS for Inhibitors of human tyrosyl-DNA phosphodiesterase 1 (TDP1): qHTS in cells in absence of CPT. AID 686978, 2013. DT40 Tdp1-/- hTDP1 cells, no CPT, ATP luminescence, 48 h. Potency, µM (top dose mostly 46.2 µM), for inactives: top-dose activity change, negative = growth inhibition, usual class: inhibitors. 15% of 420,000 active; further: potency means the concentration at half of the fitted maximal effect; on the % scale 0 is the no-effect control and ±100 the full control effect; nearly all actives have a fitted effect of over 55% in size
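Readout: luminescence from CellTiter-Glo after 30 min in the dark at RT. Cells: DT40 Tdp1-/- with stable hTDP1, 400/well. Exposure: compounds alone, ≥48 hr, 37 °C.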
HepG2 viability – HepG2 cytotoxicity, counter-screen for TGF-b inhibitors; Potency, µM (doses to about 46.1 µM), for inactives: top-dose activity change, negative = cytotoxicity, hits mostly cytotoxic; HepG2 CAGA-GFP viability, ATP luminescence, 18 h; 0.76% of 410,000 active; further: potency means the concentration at half of the fitted maximal effect
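HepG2 CAGA-GFP cells (1000/well, DMEM with 1% FBS) received compound, then TGF-beta at 500 pg/mL final, and were incubated 18 hours at 37 degrees C. Viability was read by CellTiter-Glo luminescence. Media-only wells were set as complete cell-killing and DMSO as no toxicity.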
TGFb inhibitor – inhibitors of TGF-b signaling | HepG2 CAGA-GFP TGF-b/SMAD3 reporter, GFP fluorescence, 18 h; TGF-beta stimulated, 500 pg/mL final | Potency, µM (top dose mostly 46.1 µM), without a hit: top-dose activity, negative = inhibition, actives largely listed as inhibitors | 1.2% of 410,000 active | AID 588855; further: potency means the concentration at half of the fitted maximal effect; on the % scale 0 is the no-effect control and ±100 the full control effect; nearly all actives have a fitted effect of over 65% in size
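Inhibition of TGF-beta-driven CAGA-GFP reporter expression in HEPG2 cells is measured by cellular GFP fluorescence after 18 h stimulation with 500 pg/mL recombinant TGF-beta in 1% FBS medium at 37 degrees C.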
IL1B secr inh – blocks inflammasome-driven IL-1 beta release | 4.7% of 360,000 active | THP-1 LPS/ATP IL-1B secretion, AlphaLISA, 16 h; hits give low values | AID 743279 | activity change, % at 57.5 µM; in the data active means activity change below about -50%; inconclusive means mostly about -30% to -49%; further: on the % scale 0 is the no-effect control and ±100 the full control effect
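Secreted IL-1B measured by AlphaLISA bead assay after 16 h compound exposure of THP-1 cells; compounds (final up to 57.5 uM) added 1 h before LPS (250 ng/mL) and ATP (1.25 mM) stimulation; lower signal means less secretion.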
TDP1 cell CPT – DT40-hTDP1 cell growth loss with CPT | AID 686979 | 12% of 420,000 active | Potency, µM (top dose mostly 46.2 µM), without a hit: top-dose activity change, negative = growth inhibition, most hits filed as inhibitors | chicken DT40 Tdp1-/-;hTDP1 cells + 20 nM CPT, ATP luminescence, 48 h; further: potency means the concentration at half of the fitted maximal effect; on the % scale 0 is the no-effect control and ±100 the full control effect; nearly all actives have a fitted effect of over 55% in size
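Chicken DT40 Tdp1-/- cells complemented with human TDP1, 400 cells/well, exposed to compounds plus 20 nM camptothecin for at least 48 h at 37 C; viability read as ATP content by CellTiter-Glo luminescence.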
The depositor's hits bear a star; ? = inconclusive; / = no result given; [ ] = remark or other dose. The list is not random: actives were taken first. Their share in the collection is about 19%. Unless noted, the call rests on the fitted dose curve; in most records, active means well fitted curve in the direction sought with a large enough effect; inconclusive means small, poorly fitted or top-dose-only effect, or another doubt; inactive means no such curve, though single readings can be large; an effect the other way counts as inactive or inconclusive.

SMILES | TDP1 inh | TDP1 cell noCPT | HepG2 viability | TGFb inhibitor | IL1B secr inh | TDP1 cell CPT
Cc1ccc(C)c(N2CCN(c3cnn(-c4nc5ccccc5s4)c(=O)c3Cl)CC2)c1 | -1.8% | 9.2µM* | -1.3% | 2.0% | -5.1 | 9.2µM*
Cc1noc(C)c1S(=O)(=O)N1CCCC(C(=O)NCCC2=CCCCC2)C1 (centres undefined) | 6.0% | 16.4µM* | 7.4% | -5.8% | 13.8 | ?
Cc1cccc(NS(=O)(=O)c2csc(C(N)=O)c2)c1C | / | 3.5% | -0.2% | -8.1% | 0.0 | -19.1%
COC(=O)c1c(NC(=O)c2cc3ccccc3c(=O)o2)sc2c1CCCC2 | 4.2% | / | -13.4% | 4.7% | / | /
Cc1cc([N+](=O)[O-])ccc1NC(=O)/C=C/c1cccs1 | -0.6% | ? | -1.0% | -20.3% | ? | -3.9%
Cc1cccc(NC(=O)CN2CCN(C(=O)CNC(=O)Cc3cccc4ccccc34)CC2)c1C | 0.0% | 10.3µM* | -6.6% | -23.9% | 20.3 | 23.1µM*
C=CC(=O)N(CCC)C(c1ccccc1)c1ccccc1OC (centres undefined) | -5.8% | 14.6µM* | -25.3% | ? | -27.0 | 16.4µM*
CC(Sc1nc(-c2ccccc2)cc(C(F)(F)F)n1)C(=O)N1CCCC1 (centres undefined) | 5.3% | -21.9% | 16.2% | -26.3% | -3.4 | ?
O=C(N/N=C/c1cc2ccccc2nc1Cl)c1ccncc1 | 2.5% | 4.61µM* | 4.7% | 17.0% | 101.7 | 2.59µM*
CCOc1ccccc1C1c2cc3c(cc2OC(C)(N2CCCC2)C1C)OCO3 (centres undefined) | / | -11.9% | 5.4% | -12.2% | 9.1 | 26.8%
COc1cc([N+](=O)[O-])ccc1NC(=O)c1cccc(NC(=O)C(C)C)c1 | 0.0% | 29.1µM* | 5.3% | 0.8% | / | ?
CC(C)c1ccc(NC(=O)CN2C(=O)C3(SCC(=O)N3c3ccc(F)cc3)c3ccccc32)cc1 (centres undefined) | 6.3% | ? | -23.9% | -27.8% | / | ?
CCC(=O)NC1CCN(C(=S)NC)CC1 | 0.0% | -0.1% | 11.8% | 6.8% | 12.9 | -0.3%
CN(C)c1ccc(-c2nc(-c3ccccn3)no2)cc1[N+](=O)[O-] | 0.0% | 18.4µM* | -24.0% | -19.7% | / | -29.5%
COc1ccc(-c2csc(NC(=O)CN3C(=O)NC4(CCCC4)C3=O)n2)c(OC)c1 | 2.1% | ? | 0.0% | 0.0% | ? | ?
CSCCC(NS(=O)(=O)c1ccc(C)cc1)C(=O)N1CC=C(c2ccccc2)CC1 (centres undefined) | -14.7%[0.505 µM] | ? | -6.5% | -3.9% | 4.6 | -13.5%
C[C@@H]1CN([C@@H](C)CO)S(=O)(=O)c2ccc(-c3cccc(C#N)c3)cc2O[C@@H]1CN(C)C(=O)c1ccc(F)cc1 | / | 20.6µM* | -30.1% | -11.8% | -26.4 | ?
CCOC(=O)C(=CNc1ccccc1Cl)C(=O)OCC | / | ? | -7.6% | -10.3% | -26.8 | -17.6%
CCc1nc2ccc(C(=O)NCCCN3CCCC3=O)cn2c1N(C)CCC(C)C | / | ? | -93.4% | -93.0% | -5.4 | ?
O=c1c(Cl)c(Nc2cccc(Cl)c2)cnn1-c1nc2ccccc2s1 | 2.3% | ? | -14.1% | -16.4% | -29.0 | -38.7%
COc1cc(C(=O)N2CC(=O)Nc3ccc(C)cc3C2c2ccc(F)cc2)cc(OC)c1OC (centres undefined) | 5.9% | ? | -23.0% | -1.0% | / | ?
Cc1c(C)n(Cc2ccccc2)c2ncnc(Cl)c12 | / | 3.66µM* | -47.0% | -13.3% | -8.0 | 14.6µM*
CCOc1cccc(-c2cnc3cccnn23)c1 | / | 10.3µM* | -11.8% | -13.9% | -11.7 | ?
